These results are taken from PubChem BioAssay AID2025 (NMMLSC, 2009).

Structures are written as SMILES. Among all 330,000 compounds or so, about 980 (0.3%) were called active. The sample as a whole holds a higher share of actives than the screen did. A number with no mark means an inactive call.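 The calls were made as follows: active = percent response vs DMSO below 50%; inconclusive = fewer than 70 events counted for the yeast strain; inactive = the rest.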

The nature of this experiment: compounds altering RPL19A-GFP fluorescence, TOR branch – cell-based, S. cerevisiae, multiplex flow cytometry, MLPCN, primary screen (AID 2025).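 Also: median channel GFP fluorescence of the barcoded RPL19A-GFP strain; ratio of sample median GFP to plate DMSO average so 100% = DMSO; lower means less RPL19A-GFP as with rapamycin TOR inhibition.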 The settings on record: S. cerevisiae RPL19A-GFP strain, 3 h, at 10 µM, hits give low values. A general note: In flow cytometry, cells or beads pass a laser one at a time.
In the case of `O=C1COc2ccc(S(=O)(=O)NCCc3ccc(Cl)cc3)cc2N1`, the percent response vs DMSO is 103%.

On to `Cc1ccc(C2SCC(=O)N2c2ccccc2)cc1` (stereo not drawn), for which the percent response vs DMSO is 103%.

Regarding `CCCCCC(O)c1cccc(OCc2ccc3ccccc3n2)c1` (stereo not drawn), the percent response vs DMSO is 88.3%.

As to `O=C(c1ccncc1)c1ccc([N+](=O)[O-])cc1`, the percent response vs DMSO was 98.9%.

For the molecule `CN(C)C(=O)c1cc(Br)ccc1Cl`, the percent response vs DMSO is 95.1%.

With `OCC(O)CN(c1ccccc1)c1ccccc1` (stereo not drawn), the percent response vs DMSO was 94.3%.

On to `COc1cc(C(=O)NC2CCN(C)CC2)ccc1Nc1ncc2c(n1)N(C1CCC(O)CC1)CCC(=O)N2C` (stereo not drawn), for which the percent response vs DMSO was 90.7%.

Turning to `COc1cc(C2C3=C(CCCC3=O)OC3=C2C(=O)CCC3)ccc1OCC(=O)Nc1ccccc1`, the percent response vs DMSO was 110%.

With `O=C(CS(=O)(=O)c1ccc(C(F)(F)F)cn1)NNC(=O)c1ccccc1`, the percent response vs DMSO was 99.4%.

In the case of `CCn1cc(C(=O)OCC(=O)Nc2cccc(C)c2)c(=O)c2ccc(C)nc21`, the percent response vs DMSO is 96.6%.

On to `COc1c(C)c2c(c(O)c1C/C=C(\C)CCC(=O)O)C(=O)OC2`, for which the percent response vs DMSO was 39.1% [may fluoresce violet] (active).

As for `CC(=O)OC(C(=O)NCCc1ccccc1)c1cccnc1` (stereo not drawn), the percent response vs DMSO was 47.6% [may fluoresce violet] (active).

Take `CCOc1ccccc1N1C(=O)CC(Sc2nccc(C)n2)C1=O` (stereo not drawn): the percent response vs DMSO is 101%.

With `CCOC(=O)c1c(CN(C)C)n(-c2ccccc2)c2cc(Br)c(O)cc12`, the percent response vs DMSO was 98%.

`CCOC(=O)c1nnn(-c2nonc2-n2cccc2)c1CN1CCOCC1`: the percent response vs DMSO is 95.3%.

Regarding `O=C(Nc1ccccc1)c1nnsc1S(=O)(=O)c1ccc(Cl)cc1`, the percent response vs DMSO is 46.8% (active).

On to `Cc1noc(C)c1S(=O)(=O)NCCc1ccc(S(N)(=O)=O)cc1`, for which the percent response vs DMSO was 95.7%.

As to `O=C(CCS(=O)(=O)c1ccc2c(c1)NC(=O)CS2)NCc1ccccc1Cl`, the percent response vs DMSO is 100%.

In the case of `COC(=O)c1cc(C(=O)OCC(=O)Nc2cc(C)on2)cc([N+](=O)[O-])c1`, the percent response vs DMSO is 41.7% [may fluoresce violet] (active).

With `Cc1nc(C)c(C(=O)Nc2cccc(C)c2C)o1`, the percent response vs DMSO was 98.6%.

In the case of `CC1(C)CC2CC(C)(CN2c2ncnc3ccc(Br)cc23)C1` (stereo not drawn), the percent response vs DMSO was 105%.

Consider `O=C(CC(NS(=O)(=O)c1ccc(Cl)cc1)c1ccco1)NC1CCCC1` (stereo not drawn), for which the percent response vs DMSO is 96.4%.

Take `CCOc1ccc(S(=O)(=O)N2CCC(c3ccccc3)CC2)cc1C(=O)O`: the percent response vs DMSO is 99.8%.
